Experimental data as given in PubChem BioAssay (NCATS).
Records with an inconclusive call do not appear. Where a call stands in place of a potency, no number is given. Values without a mark were called inactive. Activity calls are given as the source filed them. Calls follow the shape of the dose curve; as a rule, active = well fitted curve in the direction sought with a large enough effect; inconclusive = small, poorly fitted or top-dose-only effect, or another doubt; inactive = no such curve, though single readings can be large; an effect the other way counts as inactive or inconclusive.

Experiments:
[1] = target: Rap guanine nucleotide exchange factor 3 (Homo sapiens) (UniProt O95398); experiment: Confirmatory qHTS for agonist of cAMP-regulated guanine nucleotide exchange factor 3 (EPAC1) (AID 1645881);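 also: EPAC1 catalysed release of BODIPY-GDP from Rap1B seen as fluorescence loss; nearly all actives have a fitted effect of over 75% in size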
Sequence of Rap guanine nucleotide exchange factor 3 (Homo sapiens) (O95398 whole entry, looked up): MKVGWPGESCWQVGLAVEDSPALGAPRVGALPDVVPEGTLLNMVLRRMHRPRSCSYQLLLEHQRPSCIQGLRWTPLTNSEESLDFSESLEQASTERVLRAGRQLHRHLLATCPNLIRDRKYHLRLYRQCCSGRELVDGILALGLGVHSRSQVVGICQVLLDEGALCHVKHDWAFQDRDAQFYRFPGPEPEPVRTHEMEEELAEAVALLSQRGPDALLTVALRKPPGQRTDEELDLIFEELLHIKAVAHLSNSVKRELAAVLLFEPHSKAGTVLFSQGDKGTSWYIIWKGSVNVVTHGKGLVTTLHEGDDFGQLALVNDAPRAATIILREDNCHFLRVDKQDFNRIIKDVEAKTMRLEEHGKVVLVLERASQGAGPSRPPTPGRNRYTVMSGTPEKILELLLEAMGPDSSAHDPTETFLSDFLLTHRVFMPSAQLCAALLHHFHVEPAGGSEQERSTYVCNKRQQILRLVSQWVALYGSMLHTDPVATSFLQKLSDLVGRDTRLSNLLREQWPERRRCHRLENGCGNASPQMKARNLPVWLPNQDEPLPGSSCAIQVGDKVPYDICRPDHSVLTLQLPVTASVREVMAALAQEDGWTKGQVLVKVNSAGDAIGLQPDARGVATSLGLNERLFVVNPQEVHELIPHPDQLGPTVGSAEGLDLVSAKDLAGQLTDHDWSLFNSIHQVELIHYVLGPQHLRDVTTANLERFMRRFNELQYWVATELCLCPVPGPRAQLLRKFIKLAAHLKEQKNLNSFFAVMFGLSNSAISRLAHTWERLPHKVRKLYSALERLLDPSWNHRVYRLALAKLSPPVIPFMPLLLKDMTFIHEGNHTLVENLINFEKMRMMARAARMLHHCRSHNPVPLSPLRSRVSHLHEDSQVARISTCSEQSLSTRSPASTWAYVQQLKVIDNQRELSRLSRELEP

[2] = target: Rap guanine nucleotide exchange factor 4 (Homo sapiens) (UniProt Q8WZA2); experiment: Confirmatory qHTS for agonist of cAMP-regulated guanine nucleotide exchange factor 4 (EPAC2) (AID 1645884);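 also: nucleotide exchange releases bodipy-GDP from Rap1 and this lowers its fluorescence; nearly all actives have a fitted effect of over 65% in size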
Sequence of Rap guanine nucleotide exchange factor 4 (Homo sapiens) (Q8WZA2 whole entry, looked up): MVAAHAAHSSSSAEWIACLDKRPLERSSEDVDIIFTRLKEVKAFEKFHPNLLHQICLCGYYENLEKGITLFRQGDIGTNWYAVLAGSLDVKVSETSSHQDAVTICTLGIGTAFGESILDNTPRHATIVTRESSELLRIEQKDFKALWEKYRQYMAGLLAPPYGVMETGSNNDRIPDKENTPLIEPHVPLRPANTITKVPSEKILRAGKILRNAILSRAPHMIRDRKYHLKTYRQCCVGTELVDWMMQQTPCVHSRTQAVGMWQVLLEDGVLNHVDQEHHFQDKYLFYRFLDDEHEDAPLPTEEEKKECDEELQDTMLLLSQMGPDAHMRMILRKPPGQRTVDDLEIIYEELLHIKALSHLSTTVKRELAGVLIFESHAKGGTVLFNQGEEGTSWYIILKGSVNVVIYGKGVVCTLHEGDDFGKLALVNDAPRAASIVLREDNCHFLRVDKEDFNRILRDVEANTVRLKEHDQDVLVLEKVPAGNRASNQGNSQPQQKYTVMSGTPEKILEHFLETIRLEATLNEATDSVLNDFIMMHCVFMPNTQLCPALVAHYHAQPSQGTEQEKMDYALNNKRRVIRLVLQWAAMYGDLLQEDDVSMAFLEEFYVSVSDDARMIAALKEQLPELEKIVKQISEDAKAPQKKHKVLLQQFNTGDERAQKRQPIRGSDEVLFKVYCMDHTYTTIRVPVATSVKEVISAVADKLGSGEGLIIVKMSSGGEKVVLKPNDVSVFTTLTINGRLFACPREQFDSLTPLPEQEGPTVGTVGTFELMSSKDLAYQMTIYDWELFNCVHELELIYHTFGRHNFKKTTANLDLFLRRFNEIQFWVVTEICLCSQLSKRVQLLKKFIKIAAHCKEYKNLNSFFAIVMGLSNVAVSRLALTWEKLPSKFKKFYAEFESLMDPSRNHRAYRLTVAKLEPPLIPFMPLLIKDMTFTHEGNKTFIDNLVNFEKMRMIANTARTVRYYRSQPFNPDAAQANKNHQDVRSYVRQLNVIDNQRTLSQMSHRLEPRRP

[3] = target: Rap guanine nucleotide exchange factor 4 (Homo sapiens) (UniProt Q8WZA2); experiment: Confirmatory qHTS for antagonist of cAMP-regulated guanine nucleotide exchange factor 4 (EPAC2) (AID 1645885); also: nearly all actives have a fitted effect of over 25% in size; also: potency is read from the fitted curve at half-maximal effect
[4] = target: Rap guanine nucleotide exchange factor 3 (Homo sapiens) (UniProt O95398); experiment: Counterscreen qHTS for antagonist of cAMP-regulated guanine nucleotide exchange factor 3 (EPAC1) (AID 1645888);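 also: fluorescence loss as bound BODIPY-GDP is released from Rap1B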
In short: (§1)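 Rap1B–BODIPY-GDP (250 nM) with 50 uM GDP; compounds pin-transferred to 9.74 nM–152 uM final (activator) or from 7.32 nM upwards (inhibitor). Fluorescence Ex/Em 480/540 nm read at 5 and 30 min, then after adding cAMP or buffer, at room temperature.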

[5] = target: Rap guanine nucleotide exchange factor 3 (Homo sapiens) (UniProt O95398); experiment: Counterscreen qHTS for agonist of cAMP-regulated guanine nucleotide exchange factor 3 (EPAC1) (AID 1645889); also: nearly all actives have a fitted effect of over 40% in size; also: potency is read from the fitted curve at half-maximal effect
In short: as §1

Structure (SMILES)	Potency [1]	Potency [2]	Potency [3]	Potency [4]	Potency [5]	activation [2]	activity change, negative = inhibition [4]	activation [5]
Oc1ccc(NCc2ccc(OCc3ccccc3Cl)cc2)cc1	inactive	inactive	inactive	inactive	56.2 µM (active)			
O=C1C=C(NCc2ccccc2)c2ccccc2C1=O	inactive	inactive	15.1 µM (active)	inactive	inactive			
CCOc1cc(/C=C2/SC(=S)N(CC(=O)O)C2=O)ccc1OC(=O)c1cccs1	inactive	inactive	inactive	inactive	inactive			
O=C1CC(c2c(F)cccc2Cl)c2c(ccc3ccccc23)N1 (stereo not given)	inactive	inactive	inactive	inactive	inactive			
NS(=O)(=O)c1ccc(N/N=C/c2ccccc2C(=O)O)c([N+](=O)[O-])c1	inactive	inactive	inactive	inactive	inactive			
Cc1nn(-c2ccccc2)c(C)c1-c1cc(C(=O)N/N=C/c2ccc(O)cc2)[nH]n1	inactive		inactive			-7.34% [at 17.1 µM, percent relative to cAMP agonist control]	-7.56% [at 30.8 µM]	9.11% [at 30.8 µM]
N#CCC(=O)Nc1ccc(C(=O)OCC(=O)Nc2ccc3ccccc3c2)cc1	inactive	inactive	inactive	inactive	inactive			
Cc1cc(NS(=O)(=O)c2ccc(Nc3nc(-c4ccc(O)cc4)cs3)cc2)no1	inactive	inactive	26.9 µM (active)	inactive	inactive			
Cc1nn(CCc2nn[nH]n2)c2nc(-c3ccc(Br)cc3)cc(C(F)(F)F)c12	inactive	inactive	inactive	inactive	inactive			
COc1ccccc1Cc1c(-c2ccco2)nc2cc(C)c(Br)c(C)n12	inactive		inactive			3.49% [at 17.1 µM, percent relative to cAMP agonist control]	-0.951% [at 30.8 µM]	13.6% [at 30.8 µM]
N#CC1=C(N)Oc2cc(N)ccc2C1c1ccc(Cl)cc1 (stereo not given)	inactive	inactive	47.8 µM (active)	inactive	inactive			
CCCCCNC(=O)C(C#N)c1nc2ccccc2nc1N1CCCC1 (stereo not given)	inactive		inactive			-33.7% [at 17.1 µM, percent relative to cAMP agonist control]	-27.7% [at 30.8 µM]	-1.55% [at 30.8 µM]
CC1=NCCN1S(=O)(=O)c1c(C(C)C)cc(C(C)C)cc1C(C)C	inactive	inactive	inactive	inactive	inactive			
COc1cc(/C=C2/SC(=O)NC2=O)ccc1OCc1ccccc1	inactive	inactive	inactive	inactive	inactive			
O=C(NCC(c1ccco1)N1CCCCC1)c1cccc(NS(=O)(=O)c2ccc(Br)cc2)c1 (stereo not given)	inactive		inactive			-6.31% [at 17.1 µM, percent relative to cAMP agonist control]	-11.8% [at 30.8 µM]	29.4% [at 30.8 µM]
Clc1ccc(Cn2c(/C=C/c3ccco3)nc3ccccc32)cc1	inactive	inactive	inactive	inactive	inactive			
COc1ccc2oc(C(=O)Nc3ccc(N4CCOCC4)cc3)c(C)c2c1	inactive		inactive			-0.0841% [at 17.1 µM, percent relative to cAMP agonist control]	7.62% [at 30.8 µM]	8.1% [at 30.8 µM]
CC(=O)/C(=N/Nc1ccccc1)Sc1nnc(CCc2ccccc2)n1-c1ccccc1	inactive	inactive	inactive	inactive	inactive			
CCOc1cc(/C=C/C(=O)OCC(=O)NCc2ccco2)cc(Cl)c1OC	inactive	inactive	inactive	inactive	inactive			
Oc1cccc(-c2nc3ncccn3c2Nc2cccc(C(F)(F)F)c2)c1	inactive	inactive	inactive	inactive	inactive			
